High-throughput results (PubChem BioAssay)
LASV entry inh – qHTS for Inhibitors of binding or entry into cells for Lassa Virus; Lassa virus pseudotype entry inhibition, cell reporter; Potency, µM (doses to about 37.9 µM), inactives show at the highest dose activity change, negative = inhibition, hits mostly inhibitors; 300,000 compounds, 1.2% hits; calls by dose curve; tested in HEK293 cells; further: potency means the concentration at half of the fitted maximal effect; on the % scale 0 is the no-effect control and ±100 the full control effect; nearly all actives have a fitted effect of over 50% in size
HCV inhibitor – qHTS Assay for Inhibitors of Hepatitis C Virus (HCV); Huh7.5.1 HCVcc-Cre infection, luciferase reporter, 44 h; Potency, µM (highest dose often 41.8 µM), for the others: top-dose activity change, negative = inhibition, most hits filed as inhibitors; 340,000 compounds, 3.4% hits; AID 651820, 2012; active means well fitted inhibition curve with a large enough effect; inconclusive means small, poorly fitted or top-dose-only effect, or another doubt; inactive means no such curve, though single readings can be large or run the other way; further: potency means the concentration at half of the fitted maximal effect; on the % scale 0 is the no-effect control and ±100 the full control effect
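1,000 cells/well; 4 h culture; + compound; + HCVcc-Cre (~0.5 moi); 44 h; luciferase substrate, RT 15 min; read 15 sec.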
MARV entry inh – qHTS for inhibitors of binding or entry into cells for Marburg Virus. Potency, µM (doses to about 37.8 µM), inactives show at the highest dose activity change, negative = inhibition, hits mostly inhibitors. 300,000 compounds, 1.8% hits. Marburg virus pseudotyped entry inhibition, cell reporter; calls by dose curve; tested in HEK293 cells; further: potency means the concentration at half of the fitted maximal effect; on the % scale 0 is the no-effect control and ±100 the full control effect
Cycloheximide cs – Cycloheximide Counterscreen for Small Molecule Inhibitors of Shiga Toxin. cell reporter, cycloheximide protein synthesis inhibition counterscreen. 300,000 compounds, 12% hits. AID 2314, 2010. max response, %; in the data active means max response mostly above about 13%, no sharp cut-off; inactive means mostly below about 14%; further: read at 38.3 µM for the half of the compounds with a filed dose; 0% is about no effect
Shiga toxin inh – A qHTS for Small Molecule Inhibitors of Shiga Toxin; Vero cells, Shiga toxin protein synthesis inhibition reporter; inhibition, % at 38.7 µM; 290,000 compounds, 9.2% hits; AID 2315, 2010; in the data active means inhibition mostly above about 28%, no sharp cut-off; inactive means mostly below about 43%; further: 0% is about no effect
FMDV antiviral – High Throughput Screening for Foot and Mouth Disease Virus Antivirals; FMDV antiviral cell-based qHTS; Potency, µM (highest dose often 57.9 µM), for the others: top-dose activity change, negative = inhibition, most hits filed as inhibitors; 410,000 compounds, 1.2% hits; calls by dose curve; tested in HEK293T cells; further: read-out not given here; potency means the concentration at half of the fitted maximal effect; on the % scale 0 is the no-effect control and ±100 the full control effect; nearly all actives have a fitted effect of over 45% in size
An asterisk follows results filed as active; u = inconclusive; x = no result shown; ! = a repeat was not active; [ ] = dose if it differs, or a comment. This is a sample that favours compounds with a hit; in the whole collection about 13% have one here.

SMILES	LASV entry inh	HCV inhibitor	MARV entry inh	Cycloheximide cs	Shiga toxin inh	FMDV antiviral
COc1ccc(C(CCNCc2ccccc2)c2ccc(F)cc2)cc1 (centres undefined)	u	6.31µM*	u	-3.9	-14.0	27.5%
Cc1ccc(NC(=O)c2ccc(OCC3CCCO3)cc2)cc1 (centres undefined)	u	-8.9%	u	57.1*	103.9*	-14.4%
O=CN1N=C(c2ccccc2)CC1c1ccc(Cl)cc1 (centres undefined)	-25.6%[46.1 µM]	-6.1%	u	1.6	-4.3	u
Cc1ccc[n+](CC(=O)N2CCCc3ccccc32)c1	x	13.6%	x	0.9	12.5	-1.2%
Cn1c(/C=C/c2ccccc2)nc2ccccc21	x	u	x	11.1	-13.1	-81.1%
Fc1ccc(-n2cc(-c3ccccc3)c3c(=S)nc[nH]c32)cc1	5.01µM*	u	u	-2.1	-2.5	-27.4%
COc1ccccc1-c1c(C#N)c(N)nc2c1CCc1ccccc1-2	u	u	u	6.1	3.8	31.6µM*
NC(=O)c1c(NC(=O)CCCn2cnc([N+](=O)[O-])n2)sc2c1CCCC2	19.6%	26.9%	3.3%[46.1 µM]	0.7	5.1	-5.7%
COc1ccccc1-c1cc(-c2ccccc2)nc(SC(C(N)=O)c2ccccc2)c1C#N (centres undefined)	u	u	14.6µM*	6.0	-15.8	-15.5%
CC(c1ccco1)N(C(=O)c1ccccc1NS(=O)(=O)c1ccc(Cl)c([N+](=O)[O-])c1)c1ccccn1 (centres undefined)	2.6%	u	2.6%	-3.5	39.3*	0.4%
CCOC(=O)[C@]12Cc3c(cc(OC)c(OC)c3OC)[C@H]1N(Cc1ccccc1)C(=O)c1cc(F)c(F)cc12	x	x	x	x	x	-27.9%
O=C(C1CCN(Cc2ccccc2)CC1)N1CCN(C/C=C/c2ccccc2)CC1	u	u	14.1µM*	-2.0	-8.1	u
CC1=C(C(=O)Nc2ccccc2)C(c2ccccc2[N+](=O)[O-])NC(=O)N1 (centres undefined)	x	10.0%	x	16.7*	37.2	5.3%
COc1cc(C(=O)N/N=C(\C)c2ccc(NC(=O)Cc3ccccc3)cc2)ccc1O	x	-9.0%	x	39.2*	45.1*	15.8%
CC(C)[C@@H](OCc1ccccc1)[C@H](C)CO/N=C1/[C@H]2CCn3c(=O)n(-c4ccccc4)c(=O)n3[C@H]2[C@H](O)[C@@H]2O[C@H]12	x	x	24.7%[14.2 µM]	x	x	x
Cc1ccc(CNC(=O)c2ccc(-n3cccc3)cc2)cc1	9.9%[46.1 µM]	17.7%	u	9.2	6.6	9.4%
COc1cccc(CC2(CO)CCN(Cc3cn(C)nc3C)CC2)c1	6.4%[46.1 µM]	9.1%	1.4%[46.1 µM]	4.3	-4.9	-19.9%
Cc1cc(F)ccc1NC(=O)c1csc2c1CCC(C)C2 (centres undefined)	x	x	u	x	x	52.4%
COc1ccc(-c2nnc(NC(=O)c3ccco3)s2)cc1	-13.5%	2.2%	u	27.1*	53.2	12.4%
Cc1ccc(C(=O)NCC(C)(C)N2CCOCC2)s1	-2.2%	20.7%	9.3%	-3.4	-6.2	8.6%
CN1CCN(C2CCN(Cc3ccc(O)c4ncccc34)CC2)CC1	x	x	x	x	x	0.4%
CCn1c(CNC(=O)c2ccccc2F)cc2ccccc21	-25.7%	-7.1%	-3.6%	23.6*	142.0*	22.7%
CNS(=O)(=O)c1cccc(C(=O)OCCCOC(=O)c2cccc(S(=O)(=O)NC)c2)c1	u	11.2µM*	-15.0%	-3.0	-17.7	0.0%
CCOC(=O)c1cc(-c2ccccc2)nc2nc(N(CC)CC)sc12	u	14.1µM*	u	-1.1	2.6	-24.9%
Cc1cccc(/C(N)=N/OC(=O)Cc2cccc3ccccc23)c1	u	3.0%	u	20.5*	27.7	9.1%
SMILES	LASV entry inh	HCV inhibitor	MARV entry inh	Cycloheximide cs	Shiga toxin inh	FMDV antiviral
c1ccc(C2CSc3ccccc3N2)cc1 (centres undefined)	x	19.1%	x	63.8*	102.4*	40.9%
CCCCN(C(=O)CCOc1ccc(OCC)cc1)c1c(N)n(Cc2ccccc2)c(=O)[nH]c1=O	x	x	x	x	x	-22.6%
O=C1C=C(c2ccc(F)cc2OCc2ccccc2)C[C@@H](c2ccc3c(c2)OCO3)C1	x	23.1%	x	x	x	u
O=C(NC1CCS(=O)(=O)C1)c1sc2ccccc2c1Cl (centres undefined)	u	-4.8%	-5.2%[46.1 µM]	22.4	21.8	31.7%
Cc1ccc(C)c(S(=O)(=O)/N=C(/Nc2ccccc2)c2ccccc2)c1	6.8%[46.1 µM]	u	u	x	x	17.1%
CCSc1ccc(C(=O)Nc2cccc(C)n2)cc1[N+](=O)[O-]	-7.9%	u	13.0%	10.0*	22.8*	3.7%
COc1cccc(-c2nnc(NC(=O)c3ccco3)s2)c1	x	12.9%	x	31.8*	95.7*	63.3%
Cc1cc(C(=O)Nc2ccc(Br)cc2)cs1	x	-9.2%	x	46.9*	83.5*	49.5%
Cc1cc(C)n(-c2nc(NCCCN(C)C)c3c4c(sc3n2)COC(C)(C)C4)n1	-24.9%	-2.0%	u	-1.7	-7.3	0.5%
COc1cccc(NC(=O)C(Cc2ccccc2)N2Cc3ccccc3C2=O)c1 (centres undefined)	0.6%[46.1 µM]	x	x	x	x	8.5%
Cc1ccc(S(=O)(=O)Nc2cccc(-c3ccc(N4CCCCCC4)nn3)c2)cc1C	x	u	x	39.3*	114.8*	68.1%
CC(C)(C)c1ccc(-c2noc(CCC(=O)Nc3cccnc3)n2)cc1	u	u	u	-3.2	3.6	-23.0%
O=C(CCCOc1ccccc1)N1CCN(c2ccc(F)cc2)CC1	18.3%	-9.7%	8.8%	24.4*	111.6	-4.1%
CCOc1ccccc1CNC(=O)c1ccc2c(c1)nc1n2CCCCC1	5.01µM*	x	x	x	x	18.5%
O=C(Cn1nnc(-c2cccs2)n1)NCc1cccs1	x	14.0%	-9.1%[46.1 µM]	64.8*	11.0	24.8%
Cc1cccc(N2CCN(C(=O)c3ccc4c(c3)N(Cc3cccc(Cl)c3)C(=O)c3ccccc3S4(=O)=O)CC2)c1C	25.6%[46.1 µM]	x	x	x	x	0.0%
CN=c1nc(-c2ccccc2)n(-c2ccccc2)s1	23.1µM*	-13.3%	14.1µM*!	x	x	0.0%
COc1ccc(Cl)cc1NC(=S)NC(=O)c1ccc2c(c1)OCO2	-23.3%	-1.0%	-1.3%	x	x	-21.2%
O=C(Nc1cc(C(F)(F)F)ccc1Cl)c1cc(-c2ccc3c(c2)OCCO3)on1	-1.9%[46.1 µM]	x	-0.2%[46.1 µM]	x	x	6.3%
COc1ccc(NC(=O)CC2(CC(=O)O)CCCC2)cc1	9.2%[46.1 µM]	-1.4%	-3.8%[46.1 µM]	-3.2	-14.4	-9.8%
COc1ccc2[nH]cc(CCN3C(=O)CCC3=O)c2c1	-7.7%	5.8%	8.3%	-4.2	-16.9	-8.2%
NC(=O)c1ccccc1NCC(=O)c1ccc(F)cc1	-2.0%	-0.3%	1.6%[46.1 µM]	29.1*	48.0*	5.6%
O=C(N/N=C\c1ccccc1F)c1ccc(-c2ccccc2)cc1	-0.7%[46.1 µM]	-8.3%	24.9%[46.1 µM]	35.8*	27.6	8.2%
COc1cc(C(=O)N/N=C(\c2ccccc2)c2ccccn2)cc(OC)c1OC	x	u	x	-8.4	-13.4	39.8µM*
CCCCc1ccc(NC(=O)CSC2=C(C#N)C(c3ccco3)C3=C(CCCC3=O)N2)cc1 (centres undefined)	u	u	u	18.6*	-3.1	u
O=C(CCN1C(=O)/C(=C/c2ccccc2Cl)SC1=S)N1CCOCC1	u	5.62µM*	u	11.4	1.3	-6.5%
O=C(Cc1ccccc1Cl)Nc1nc2ccccc2[nH]1	u	-16.4%	10.0%	31.0*	30.7*	33.9%
